These results are taken from PubChem BioAssay.

Test [1] deals with Plasmodium falciparum Sir2 (PF13_0152, Sir2A). Briefly: pfSir2 binders on small-molecule microarrays, primary screen, biochemical, small-molecule microarray, 635 nm fluorescence (AID 1098).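 Also: score merges spot fluorescence intensity with its signal-to-noise ratio.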 The conditions noted are these: small-molecule microarray binding, fluorescence 635 nm; higher = more signal.
Test [2] is described as follows: small-molecule microarray binders of probe aDKK1, primary screen, biochemical, biotinylated probe, 635/667 nm fluorescence (AID 1099).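 Also: score merges 667nm spot fluorescence with signal to noise across triplicate slides; reference of the scale not given here.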 The conditions noted are these: higher = more signal.
Test [3] can be described thus: small-molecule microarray binders of probe aCHRDL2, primary screen, biochemical, biotinylated probe, 635/667 nm fluorescence (AID 1100). The conditions noted are these: higher = more signal.
Test [4] is described as follows: splicing luciferase reporter signal modulators, primary screen, spliceosome inhibition project, cell-based, HEK293, splice +/- reporter (AID 1101).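 Also: HEK293 cells carrying a splicing-competent luciferase reporter gene; test concentration not given here.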 The settings on record: luminescence, 24 h, higher = more signal, called active from +8 up or from −8 down.
The target of test [5] is Fibroblast growth factor 10 (Homo sapiens) (UniProt O15520). Briefly: FGF10 binders on small-molecule microarrays, primary screen, biochemical, small-molecule microarray, 635 nm fluorescence (AID 1102). The conditions noted are these: FGF10 binding, fluorescence 635 nm, higher = more signal.
The subject of test [6] is glycogen synthase kinase-3 (GSK3A per assay name; protocol says GSK3B). As to the kind of experiment: GSK3 binders on small-molecule microarrays, primary screen, biochemical, small-molecule microarray, 635 nm fluorescence, GSK3A (AID 1103). Also: the record names both GSK3A and GSK3B. The settings on record: small-molecule microarray binding, fluorescence 635 nm; higher = more signal.
The target in test [7] is Epidermal growth factor receptor (Homo sapiens) (UniProt P00533). As to the kind of experiment: EGFR binders on small-molecule microarrays, primary screen, biochemical, small-molecule microarray, 635 nm fluorescence (AID 1104).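 Also: score merges 667 nm emission intensity with spot signal to noise over triplicate slides.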 The conditions noted are these: EGFR binding, higher = more signal.
Test [8] deals with Follistatin-related protein 3 (Homo sapiens) (UniProt O95633). As to the kind of experiment: FSTL3 binders on small-molecule microarrays, primary screen, biochemical, small-molecule microarray, 635 nm fluorescence (AID 1105).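 Also: score merges emission near 667 nm and signal to noise per printed spot across three slides.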 The settings on record: FSTL3 binding, higher = more signal.
For test [9], the target named is Dickkopf-related protein 1 (Homo sapiens) (UniProt O94907). Briefly: DKK1 binders on small-molecule microarrays, primary screen, biochemical, small-molecule microarray, 635 nm fluorescence scan (AID 1106).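 Also: score merges emission near 667 nm with signal to noise over three replicate slides.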 The settings on record: DKK1 binding, higher = more signal.
Test [10] concerns Inhibin beta A chain (activin A). As to the kind of experiment: INHBA (activin A) binders on microarrays, primary screen, biochemical, small-molecule microarray, 635 nm fluorescence scan (AID 1107).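 Also: mouse activin A protein probed at 4.33 µg/mL on printed slides; score merges bound-protein fluorescence near 667 nm with spot signal-to-noise.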 The settings on record: small-molecule microarray binding, higher = more signal.

Structures are written as SMILES. Active and inactive are the calls of the source.

Sequence of Follistatin-related protein 3 (Homo sapiens) (O95633 whole entry, looked up): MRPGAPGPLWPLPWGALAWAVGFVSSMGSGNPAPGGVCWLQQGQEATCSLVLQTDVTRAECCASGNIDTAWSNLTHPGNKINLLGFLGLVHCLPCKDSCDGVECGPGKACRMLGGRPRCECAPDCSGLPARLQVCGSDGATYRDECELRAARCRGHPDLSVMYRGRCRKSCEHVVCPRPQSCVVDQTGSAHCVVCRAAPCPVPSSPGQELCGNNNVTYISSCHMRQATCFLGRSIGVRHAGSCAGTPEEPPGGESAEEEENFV
Sequence of Dickkopf-related protein 1 (Homo sapiens) (O94907 whole entry, looked up): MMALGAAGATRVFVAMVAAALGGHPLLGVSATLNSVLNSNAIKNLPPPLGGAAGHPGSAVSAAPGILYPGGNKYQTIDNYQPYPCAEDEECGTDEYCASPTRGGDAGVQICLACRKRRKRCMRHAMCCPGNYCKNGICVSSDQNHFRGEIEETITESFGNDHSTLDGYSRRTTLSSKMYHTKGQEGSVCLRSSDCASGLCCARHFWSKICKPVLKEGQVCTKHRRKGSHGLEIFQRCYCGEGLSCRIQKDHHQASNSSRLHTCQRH
Sequence of Epidermal growth factor receptor (Homo sapiens) (P00533 whole entry, looked up): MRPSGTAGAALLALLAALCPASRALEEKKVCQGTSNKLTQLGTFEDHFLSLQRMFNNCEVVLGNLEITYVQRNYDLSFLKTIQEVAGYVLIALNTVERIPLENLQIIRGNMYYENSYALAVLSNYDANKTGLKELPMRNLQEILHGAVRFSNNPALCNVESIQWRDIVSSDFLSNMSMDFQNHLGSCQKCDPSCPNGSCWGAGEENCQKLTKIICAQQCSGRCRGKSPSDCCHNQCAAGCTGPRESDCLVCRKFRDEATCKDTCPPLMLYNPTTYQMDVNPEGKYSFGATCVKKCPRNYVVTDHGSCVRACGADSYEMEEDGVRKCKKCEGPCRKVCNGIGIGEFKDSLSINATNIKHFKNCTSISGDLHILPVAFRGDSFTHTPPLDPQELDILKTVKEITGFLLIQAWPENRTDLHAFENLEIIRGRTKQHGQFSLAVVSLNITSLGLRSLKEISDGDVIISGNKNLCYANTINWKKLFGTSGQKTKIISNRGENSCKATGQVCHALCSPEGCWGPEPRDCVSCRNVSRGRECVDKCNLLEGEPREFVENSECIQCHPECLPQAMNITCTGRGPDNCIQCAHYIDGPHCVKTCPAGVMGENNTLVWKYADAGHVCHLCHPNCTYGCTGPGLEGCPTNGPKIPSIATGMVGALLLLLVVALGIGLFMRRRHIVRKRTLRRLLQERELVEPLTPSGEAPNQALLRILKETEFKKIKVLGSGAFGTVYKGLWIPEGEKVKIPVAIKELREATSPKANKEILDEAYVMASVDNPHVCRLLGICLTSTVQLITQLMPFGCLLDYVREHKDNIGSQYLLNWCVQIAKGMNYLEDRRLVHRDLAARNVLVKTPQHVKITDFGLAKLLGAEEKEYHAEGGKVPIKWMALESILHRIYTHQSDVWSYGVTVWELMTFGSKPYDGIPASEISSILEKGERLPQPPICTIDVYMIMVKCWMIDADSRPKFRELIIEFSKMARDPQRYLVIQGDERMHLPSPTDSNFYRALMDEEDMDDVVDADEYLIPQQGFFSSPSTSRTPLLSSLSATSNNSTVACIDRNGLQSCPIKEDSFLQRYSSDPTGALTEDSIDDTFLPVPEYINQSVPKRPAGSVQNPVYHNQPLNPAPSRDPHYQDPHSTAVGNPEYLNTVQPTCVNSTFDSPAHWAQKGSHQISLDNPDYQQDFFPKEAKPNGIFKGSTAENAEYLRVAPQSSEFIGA
Sequence of Fibroblast growth factor 10 (Homo sapiens) (O15520 whole entry, looked up): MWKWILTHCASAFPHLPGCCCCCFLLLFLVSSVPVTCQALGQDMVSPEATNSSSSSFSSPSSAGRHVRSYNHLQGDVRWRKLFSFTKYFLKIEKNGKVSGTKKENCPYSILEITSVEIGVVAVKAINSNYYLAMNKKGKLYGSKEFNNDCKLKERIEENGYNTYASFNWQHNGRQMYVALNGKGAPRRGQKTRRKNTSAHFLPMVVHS

`COC(=O)[C@@]1(Cc2ccccc2)[C@H]2c3cc(C(=O)N(C)C)n(CCn4cc([N+](=O)[O-])nc4C)c3C[C@H]2CN1C(=O)c1ccccc1`: the composite z-score in [1] was 1.72; in test [2], -0.262; in test [3] it was 0.436; in test [5], 0.937; in [6], 0.793; in test [7] it was 0.355. Besides, the composite z-score in [8] was 0.444; in test [9], 0.0356; in test [10], 0.581. The z-score in [4] was -0.106 (inactive).
Regarding `O=C1N[C@@H](Cc2ccccc2)C(=O)N2[C@@H]1C[C@@H](C(=O)O)[C@H]2c1ccc(O)cc1`, the composite z-score in test [1] turned out to be 1.31; in test [2], 0.731; in [3], 0.707; in test [5], 0.727; in test [6], 0.86; in test [7], 0.315. Besides, the composite z-score in [8] came out at 1.45; in [9] it was 1.63; in test [10] it was 0.853. Moreover, the z-score in test [4] was -0.485 (inactive).
For the molecule `C=CCC(OC(C)=O)[C@@H]1[C@@H](N(Cc2ccc(-c3cccc(C(F)(F)F)c3)o2)C(=O)c2ccc(C)cc2)c2cc(OCCCO)ccc2N1C(=O)Cc1ccc(OC)cc1` (stereo not given in full), the composite z-score is 1.1 in test [1]; -0.145 in test [2]; -0.0583 in test [3]; -0.0938 in test [5]; -0.808 in test [6]; -0.0424 in [7]. In addition, the composite z-score in [8] is 0.345; in [9], 0.0682; in [10], 0.975. Also, in test [4], the z-score was -0.0858 (inactive).
For `C=C(COC)C(=O)CC[C@H](OC(C)=O)c1ccc(OCCO)cc1`, the composite z-score is 0.761 in test [1]; -0.0747 in test [2]; -0.0486 in test [3]; 1.35 in [5]; -0.143 in test [6]; -0.0056 in [7]. Also, the composite z-score in [8] was 0.576; in [9], 0.722; in test [10], 0.136. In [4], the z-score was -1.5 (inactive).
Take `COC(=O)c1c2oc(c1C(=O)OC)C(=O)N1CCC[C@H]1Cn1nncc1CN(Cc1ccccc1)C(=O)N[C@H](CO)CC2`: the composite z-score in test [1] was 0.614; in test [2], -0.304; in [3], -0.0048; in test [5], 0.627; in [6], -0.103; in test [7], 0.327. The composite z-score was -0.0361 in [8], -0.113 in [9] and 0.309 in [10]. Besides, in test [4], the z-score was 0.733 (inactive).
Consider `CN(C)CCCCNC(=O)[C@H]1C[C@H]2C(=O)N[C@@H](CCCC[N+](C)(C)C)C(=O)N2[C@H]1c1ccc(O)cc1`, for which the composite z-score in [1] was 1.26; in test [2] it was -0.209; in [3], -0.328; in test [5], -0.937; in [6] it was -0.55; in test [7], -0.327. For the same molecule, the composite z-score was -0.205 in test [8], 0.357 in [9] and 0.0643 in test [10]. Also, the z-score in test [4] is -1.48 (inactive).
As for `COc1ccc([Si](C)(C)[C@H]2[C@H](CC(=O)N3Cc4ccccc4C[C@H]3CO)O[C@@]3(C(=O)N(Cc4ccc(N5C(=O)c6cccc7cccc5c67)cc4)c4ccccc43)[C@@H]2C)cc1`, the composite z-score in [1] was 0.959; in [2] it was -0.247; in test [3] it was -0.0288; in test [5], 0.884; in test [6], 1.28; in test [7], 0.868. Also, the composite z-score in [8] stood at 1.31; in test [9], 0.879; in test [10], 0.473. In addition, in [4], the z-score was -0.91 (inactive).
Turning to `NC(=O)[C@@H]1[C@H]2C(=O)O[C@H](c3ccccc3)[C@H](c3ccccc3)N2[C@H](c2ccc(OCCO)cc2)[C@@]12C(=O)Nc1ccc(C#CCCO)cc12`, the composite z-score in [1] is 0.344; in test [2] it was 0.585; in [3], 0.823; in [5], 0.372; in [6], -0.168; in test [7], -0.385. In addition, the figures for the composite z-score in [8], in test [9] and in test [10] were -0.12, 0.0322 and 0.297, respectively. Further, in test [4], the z-score is 1.02 (inactive).
As for `[N-]=[N+]=Nc1ccccc1[C@@H]1OC(c2ccc(OCCCO)cc2)=N[C@]1(Cc1ccccc1)C(=O)NCc1ccccc1`, the composite z-score in test [1] was 1.57; in test [2], 1.24; in [3], 1.37; in [5], 1.02; in test [6], 1.06; in test [7], 0.0762. The values for the composite z-score in test [8], in [9] and in test [10] were 0.395, 0.0944 and 0.604, respectively. The z-score in test [4] was 0.459 (inactive).
In the case of `COc1ccc(C#Cc2ccc3c(c2)[C@]2(C(=O)N3)[C@H](c3ccc(OCCO)cc3)N3[C@H](c4ccccc4)[C@H](c4ccccc4)OC(=O)[C@H]3[C@@H]2C(=O)N2CCc3cc(OC)c(OC)cc3C2)cc1`, the composite z-score in [1] came to 1.38; in test [2], 1.5; in [3], 0.185; in [5], 1.23; in test [6], 1.28; in [7] it was 0.871. Besides, the composite z-score in test [8] is 1.01; in test [9], 1.28; in [10] it was -0.258. Also, the z-score in [4] was -0.517 (inactive).
`CCCCCN1CC=CC23O[C@@H]4/C=C\CCC(C)OC(=O)C4[C@H]2C(=O)N(CCCCCCO)[C@@H]3C1=O` (stereo not given in full): the composite z-score in test [1] is 1.44; in [2] it was -0.219; in test [3], 0.248; in test [5] it was -0.381; in [6], -0.459; in test [7], -0.434. For the same molecule, the composite z-score in test [8] was -0.303; in [9], -0.397; in test [10] it was 1.13. Also, in test [4], the z-score is -0.833 (inactive).
On to `COCCOC(=O)N1C(=O)[C@@]2(c3cc(C#CCNC(N)=O)ccc31)[C@H](c1ccc(OCCO)cc1)N1[C@H](c3ccccc3)[C@H](c3ccccc3)OC(=O)[C@H]1[C@@H]2C(N)=O`, for which the composite z-score in [1] was 0.826; in [2] it was 0.695; in test [3], 0.435; in test [5], 0.748; in test [6], -0.0886; in test [7] it was 1.14. The composite z-score in test [8] came to 0.455; in [9], 0.204; in test [10] it was 1.07. For the same molecule, in test [4], the z-score was 0.928 (inactive).
For the molecule `Cc1ccc(F)cc1S(=O)(=O)N[C@@H]1CCN(Cc2cccc3[nH]ccc23)C1`, the composite z-score in [1] was 0.245; in [2] it was -0.374; in test [3], -0.518; in [5], 0.67; in test [6], 0.67; in test [7], 0.719. For the same molecule, the composite z-score in test [8] was 1.36; in test [9] it was 0.236; in [10], 0.741. In test [4], the z-score is -0.44 (inactive).
With `C=CCC(OC(C)=O)[C@@H]1[C@@H](N(Cc2cc3ccccc3o2)C(=O)c2ccc(-c3ccccc3)cc2)c2cc(OCCCO)ccc2N1C(=O)Cc1ccc(OC)cc1` (stereo not given in full), the composite z-score in test [1] was 0.104; in test [2], -0.102; in [3], 0.0935; in test [5], 0.247; in test [6] it was -0.744; in [7], 0.0306. For the same molecule, the composite z-score in [8] is 0.307; in test [9], 0.063; in test [10], 0.774. Further, the z-score in [4] was -0.762 (inactive).
As for `CC(C)[C@H]1NC(=O)[C@@]23C(=O)N[C@@H](Cc4ccccc4)C2[C@H](C)[C@@]2(C)O[C@H]2C3/C=C/CCC/C=C/CNC(=O)[C@H](Cc2ccccc2)NC1=O` (stereo not given in full), the composite z-score in [1] is 1.39; in [2], -0.339; in test [3], -0.32; in test [5] it was 0.106; in [6], 0.291; in test [7], -0.023. In addition, the composite z-score in test [8] was found to be 0.0435; in test [9] it was 0.147; in test [10], 0.943. The z-score in [4] is 0.286 (inactive).
